Hits are enriched below; roughly 19% of the tested compounds scored in any of these assays.
DT40 TDP1 CPT – DT40-hTDP1 cell growth loss with CPT; Potency, µM (top dose mostly 46.2 µM), hits mostly inhibitors; chicken DT40 Tdp1-/-;hTDP1 cells + 20 nM CPT, ATP luminescence, 48 h; AID 686979; hit rate 12% among 420,000; note: nearly all actives have a fitted effect of over 55% in size
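Cell growth measured by CellTiter-Glo luminescence after a minimum 48 h, 37 C compound exposure with 20 nM CPT in Tdp1-knockout DT40 cells stably expressing hTDP1, seeded 400/well; qHTS titration format.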
BCR signal inh – chronic active BCR signaling inhibition | ABC-DLBCL IkBa-CBG/CBR reporter, luminescence ratio, 4 h | Potency, µM (top dose mostly 46.1 µM), most hits filed as inhibitors | hit rate 0.05% among 340,000 | AID 493014; active = well fitted inhibition curve with a large enough effect in the signal ratio, with a control signal flat, not every such curve was filed as active; inconclusive = small, poorly fitted or top-dose-only effect, or effect the other way, or a change in a side signal; the % refers to the signal ratio
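TMD8 ABC-DLBCL cells carrying doxycycline-inducible green luciferase fused to IkappaBalpha plus unfused red luciferase were exposed to compounds (up to 46 uM) for 4 hrs at 37C. Activity came from the overlap-corrected green/red luminescence ratio.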
TDP1 cell noCPT – qHTS for Inhibitors of human tyrosyl-DNA phosphodiesterase 1 (TDP1): qHTS in cells in absence of CPT; DT40 Tdp1-/- hTDP1 cells, no CPT, ATP luminescence, 48 h; Potency, µM (titrated, usually from 46.2 µM), hits mostly inhibitors; hit rate 15% among 420,000; AID 686978, 2013; note: nearly all actives have a fitted effect of over 55% in size
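Readout: luminescence from CellTiter-Glo after 30 min in the dark at RT. Cells: DT40 Tdp1-/- with stable hTDP1, 400/well. Exposure: compounds alone, ≥48 hr, 37 °C.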
SW480 rerep – DNA re-replication induction in SW480 cells | SW480 DNA re-replication, Hoechst DNA content imaging, 48 h | Potency, µM (doses to about 46.1 µM), hits mostly activators | hit rate 1.8% among 340,000; note: nearly all actives have a fitted effect of over 55% in size
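Per well, 250 cells were exposed to pinned compound for 48 hr. Nuclear DNA was visualised with Hoechst (40 min, 37 C) and total object intensity recorded by fluorescence scanning.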
MCF10A rerep – induces DNA re-replication in MCF 10a normal breast cells; MCF 10A DNA re-replication, Hoechst nuclear intensity, 48 h; Potency, µM (titrated, usually from 46.1 µM), actives largely listed as activators; hit rate 2.9% among 350,000; AID 624296; note: nearly all actives have a fitted effect of over 50% in size
IL-1B inflam inh – blocks inflammasome-driven IL-1 beta release | THP-1 LPS/ATP IL-1B secretion, AlphaLISA, 16 h; active compounds read low | activity change, % at 57.5 µM | hit rate 4.7% among 360,000 | AID 743279; in the data active = activity change below about -50%; inconclusive = mostly about -30% to -49%
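Secreted IL-1B measured by AlphaLISA bead assay after 16 h compound exposure of THP-1 cells; compounds (final up to 57.5 uM) added 1 h before LPS (250 ng/mL) and ATP (1.25 mM) stimulation; lower signal means less secretion.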
Each line names hits and unclear results; the compound was inactive in the other large screens. Unless noted, calls come from the whole dose curve; as a rule, active = well fitted curve in the direction sought with a large enough effect; inconclusive = small, poorly fitted or top-dose-only effect, or another doubt; inactive = no such curve, though single readings can be large; an effect the other way counts as inactive or inconclusive.

CCOC(=O)C1C(=O)C(=O)N(Cc2ccccc2)C1C(=O)OCC (centres undefined)	none (no result: BCR signal inh)
Cc1ccc2nc3c(cc2c1)c(NC(=O)C1CCCO1)nn3CC(C)C (centres undefined)	TDP1 cell noCPT inconclusive, SW480 rerep inconclusive, IL-1B inflam inh inconclusive
COc1ccc(CNC(=O)c2cccc(S(=O)(=O)N3CCN(c4ccc(F)cc4)CC3)c2)cc1	DT40 TDP1 CPT inconclusive, TDP1 cell noCPT inconclusive
COc1ccc(S(=O)(=O)Nc2cccc3c2O[C@H](CN(C)Cc2ccc(Oc4ccccc4)cc2)[C@@H](C)CN([C@H](C)CO)C3=O)cc1	DT40 TDP1 CPT 16.4µM, TDP1 cell noCPT 20.6µM
CCc1ccccc1NC(=O)CSc1nc(-c2cccc(Cl)c2)nc2c1Cc1c(CO)cnc(C)c1O2	none (no result: BCR signal inh, SW480 rerep, MCF10A rerep, IL-1B inflam inh)
COc1ccc(-c2csc(NC(=O)c3cccc(N4C(=O)CCC4=O)c3)n2)cc1OC	DT40 TDP1 CPT 4.1µM, TDP1 cell noCPT 21µM
COCc1nnc(NC(=O)c2ccc(S(=O)(=O)N3CCOCC3)cc2)o1	none
O=c1c2sccc2nc(SCc2ccc([N+](=O)[O-])cc2)n1Cc1ccccn1	DT40 TDP1 CPT inconclusive, TDP1 cell noCPT 16µM, MCF10A rerep inconclusive, IL-1B inflam inh inconclusive
COc1cccc(C(=O)NNC(=O)C(=O)Nc2cccc(Cl)c2C)c1	DT40 TDP1 CPT inconclusive, BCR signal inh inconclusive, TDP1 cell noCPT inconclusive, SW480 rerep 23.1µM
O=C(c1ccccc1)c1ccc(C(=O)N2CCN(c3ccccc3O)CC2)cc1	DT40 TDP1 CPT 26µM, TDP1 cell noCPT 12µM, IL-1B inflam inh inconclusive (no result: BCR signal inh, SW480 rerep, MCF10A rerep)
CC1CCCN(C(=O)c2ccc([N+](=O)[O-])o2)C1 (centres undefined)	DT40 TDP1 CPT inconclusive, SW480 rerep inconclusive
O=C(CCNC(=O)c1ccccc1)NCCc1ccc(Cl)cc1	none
CCC1=[N+](CC(=O)c2ccc(C)cc2)CCn2cccc21	DT40 TDP1 CPT 4.1µM, TDP1 cell noCPT 5.2µM, MCF10A rerep inconclusive
O=S(=O)(O)c1cc(Cl)cc(N=Nc2ccc(O)cc2O)c1O	TDP1 cell noCPT inconclusive (no result: BCR signal inh)
O=C(Nc1ccc(NS(=O)(=O)c2ccccc2)cc1)c1ccccc1Cl	DT40 TDP1 CPT inconclusive, TDP1 cell noCPT inconclusive
Cc1cc(NC(=O)C2CCCN(S(=O)(=O)c3cccc4nonc34)C2)ccc1Br (centres undefined)	DT40 TDP1 CPT inconclusive, TDP1 cell noCPT 16µM (no result: BCR signal inh, SW480 rerep, MCF10A rerep, IL-1B inflam inh)
Cc1noc(C)c1-c1ccc(C(=O)Nc2cccc(NS(C)(=O)=O)c2)c2occc12	DT40 TDP1 CPT inconclusive, TDP1 cell noCPT inconclusive (no result: BCR signal inh, SW480 rerep, MCF10A rerep)
COc1cccc(CN(C)C(=O)c2ccc(S(=O)(=O)Nc3ccccc3F)cc2)c1OC	DT40 TDP1 CPT inconclusive, TDP1 cell noCPT inconclusive
COc1ccccc1C(=O)NCc1ccccn1	none
CCC(C)Oc1ccc(/C=C/c2[nH]c(=O)[nH]c(=O)c2[N+](=O)[O-])cc1OC (centres undefined)	SW480 rerep 21µM, MCF10A rerep inconclusive, IL-1B inflam inh -102
N#Cc1nc(-c2ccc(F)cc2)oc1NCc1cccc2c1OCO2	none
CO/N=C(\C(=O)N[C@@H]1C(=O)N2C(C(=O)O)=C(CSC(=O)c3ccco3)CS[C@H]12)c1csc(N)n1	none (no result: BCR signal inh, SW480 rerep, MCF10A rerep, IL-1B inflam inh)
COc1ccc(Cl)cc1NC(=O)CCc1c(C)nc2c(c1C)c(=O)n(C)c(=O)n2C	none (no result: BCR signal inh, SW480 rerep, MCF10A rerep, IL-1B inflam inh)
Cc1oc2ccc(O)c(CN3CCCC3)c2c1C(=O)Nc1ccc(C(C)C)cc1	DT40 TDP1 CPT 23µM, TDP1 cell noCPT 23µM (no result: BCR signal inh, SW480 rerep, MCF10A rerep, IL-1B inflam inh)
CC1CCN(C(=S)c2ccc3c(c2)OCO3)CC1	none
O=c1c(-c2ccccc2)nc2cnc(Oc3ccccc3)nc2n1Cc1cccs1	TDP1 cell noCPT inconclusive (no result: BCR signal inh, SW480 rerep, MCF10A rerep, IL-1B inflam inh)
CC(=O)Cn1c(N2CCC(Cc3ccccc3)CC2)nc2c1c(=O)[nH]c(=O)n2C	DT40 TDP1 CPT inconclusive, TDP1 cell noCPT 16µM
COc1cccc(OCC(=O)NNC(=O)C(=O)Nc2cccc(C)c2)c1	DT40 TDP1 CPT inconclusive, BCR signal inh inconclusive, IL-1B inflam inh inconclusive
C[C@H]1CN([C@@H](C)CO)C(=O)Cc2cc(NC(=O)C3CC3)ccc2O[C@H]1CN(C)Cc1ccc(Oc2ccccc2)cc1	DT40 TDP1 CPT inconclusive, BCR signal inh inconclusive, TDP1 cell noCPT inconclusive, MCF10A rerep inconclusive, IL-1B inflam inh -72
CCCCn1c(CN(Cc2ccccc2)Cc2ccccc2)nc2c1c(=O)n(C)c(=O)n2C	DT40 TDP1 CPT 13µM, TDP1 cell noCPT 18µM, MCF10A rerep inconclusive (no result: BCR signal inh)
CC1(CNC(=O)C(=O)NCC2(C)CO2)CO1 (centres undefined)	DT40 TDP1 CPT 0.82µM, TDP1 cell noCPT 1.6µM, SW480 rerep inconclusive, MCF10A rerep inconclusive (no result: BCR signal inh)
CCCCn1c(-c2ccsc2)nc2c1c(=O)[nH]c(=O)n2CCC	DT40 TDP1 CPT inconclusive, TDP1 cell noCPT inconclusive, MCF10A rerep inconclusive
Cc1ccc(C)c(S(=O)(=O)NCc2ccc(C(=O)N3CC(C)OC(C)C3)cc2)c1 (centres undefined)	none
CCOC(=O)c1cccc(NC(=O)c2ccc3c(Cl)c4c(nc3c2)CCC4)c1	DT40 TDP1 CPT inconclusive, TDP1 cell noCPT 29µM (no result: BCR signal inh, SW480 rerep, MCF10A rerep, IL-1B inflam inh)
Cc1cccc(NC(=O)c2cc(Cl)ccc2[N+](=O)[O-])c1	DT40 TDP1 CPT inconclusive
COc1cnc(-c2ccccn2)nc1N(C)C	DT40 TDP1 CPT inconclusive, TDP1 cell noCPT 2.9µM, SW480 rerep 18µM, IL-1B inflam inh -58
COc1ccc(-n2nnc3c(SCC(=O)N4CCCc5ccccc54)ncnc32)cc1	SW480 rerep 12µM (no result: BCR signal inh)
COc1ccc(-c2nnc(NC(=O)c3ccc(S(=O)(=O)N4CCCc5ccccc54)cc3)o2)cc1	DT40 TDP1 CPT 3.2µM, TDP1 cell noCPT 5.6µM, SW480 rerep inconclusive
NS(=O)(=O)c1ccc(NC(=O)CN2CCN(S(=O)(=O)c3ccc(F)cc3)CC2)cc1	DT40 TDP1 CPT 21µM, TDP1 cell noCPT 21µM, SW480 rerep inconclusive, MCF10A rerep inconclusive
O=C(c1cc(-c2cccc(Br)c2)nc2ccccc12)N1CCCC1	DT40 TDP1 CPT inconclusive, BCR signal inh inconclusive
CCc1ccc(NC(=O)Cn2cc(S(=O)(=O)N3CCCC3)c(S(=O)(=O)N3CCCC3)c2)cc1	none (no result: BCR signal inh, SW480 rerep, MCF10A rerep, IL-1B inflam inh)
O=C(c1ccc(C(=O)N2CCCc3ccccc32)s1)N1CCCc2ccccc21	DT40 TDP1 CPT inconclusive, TDP1 cell noCPT inconclusive, IL-1B inflam inh -51.9
O=C(CCN=C1NS(=O)(=O)c2ccccc21)OCc1cccc(Cl)c1	TDP1 cell noCPT inconclusive
O=C(Oc1oc(-c2ccco2)nc1C=Nc1ccc(Cl)cc1)c1ccco1	DT40 TDP1 CPT 10.3µM, BCR signal inh inconclusive, TDP1 cell noCPT 9.2µM

Screening results (PubChem)
